We go through 13 molecules from PubChem BioAssay (NCATS).

SMILES strings stand for the structures. Results filed as inconclusive are left out. The source made the active and inactive calls. The call rests on the fitted dose curve; in most records, active means well fitted cell-killing curve with a large enough effect; inconclusive means small, poorly fitted or top-dose-only effect, or effect the other way; inactive means no such curve, though single readings can be large or run the other way.
Potency means the concentration at half of the fitted maximal effect.

The experiment can be described thus: Viability qHTS for spleen associated tyrosine kinase inhibitor (SYKi) drug resistant MV4-11 cells (AID 1963824). Further: nearly all actives have a fitted effect of over 35% in size. The note with it: SYKi-resistant MV4-11 viability, CellTiter-Glo, 72 h; series mostly up to 45 µM. The procedure, abridged: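 CellTiter-Glo luminescence, read 10 min after reagent addition, reports viability after a 72 hr compound exposure. Cells are an MV4-11 line made resistant to SYK inhibition, seeded at 500 per well onto compound-containing plates.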
(Quantitative high-throughput screening tests each substance at several concentrations.)
Take `O=C1NC(=O)c2cc(Nc3ccccc3)c(Nc3ccccc3)cc21`: the Potency is 9.2 µM (active).

`Cc1ccc(NS(=O)(=O)c2cc3c(cc2N(C)C)CCC(=O)N3)cc1C`: the Potency is 18.4 µM (active).

As to `C=C1C(O[C@@H]2O[C@H](CO)[C@@H](O)[C@H](O)[C@@H]2O)CC2C(C)(C)C(O)CCC2(C)C1CC/C(C)=C\CO` (stereo partly drawn), the Potency entry was “inactive”.

On to `Nc1ccn([C@H]2O[C@@H](CO)[C@H](O)[C@H]2O)c(=O)n1`, for which the Potency is 1.46 µM (active).

Turning to `O=S(=O)(c1cccc2c(Cl)cccc12)N1CCCNCC1`, the Potency was 20.6 µM (active).

`Cc1c(CN2CCN(C(=O)C(C)O)CC2)sc2c(N3CCOCC3)nc(-c3cnc(N)nc3)nc12` (stereo not drawn): the Potency is 0.366 µM (active).

Take `CC(C)(O)c1ccc2c(c1)C(=O)C[C@H]1[C@](C)(C(=O)O)CCC[C@]21C`: the Potency result is “inactive”.

Consider `CC1=C(c2ccc(NC(=O)c3c(F)cccc3F)cc2)CN(c2nccs2)CC1`, for which the Potency is 2.59 µM (active).

`CCCNCCOc1ccc(NC(=O)c2c[nH]c3c2C(=O)CCC3)cc1F`: the Potency is 2.91 µM (active).

Consider `C[C@@H]1O[C@@H](O[C@H]2[C@H](O)[C@@H](O[C@@H]3O[C@H](CO)[C@@H](O)[C@H](O[C@@H]4O[C@H](CO)[C@@H](O)[C@H](O)[C@H]4O)[C@H]3O)[C@H](O[C@H]3CC[C@@]4(C)C(=CC[C@@H]5C4CC[C@@]4(C)C5C[C@@H]5OC6(CC[C@@](C)(CO[C@@H]7O[C@H](CO)[C@@H](O)[C@H](O)[C@H]7O)O6)[C@@H](C)[C@@H]54)C3)O[C@@H]2CO)[C@H](O)[C@H](O)[C@H]1OC1OC(CO)C(O)C(O)C1O` (stereo partly drawn), for which the viability, % of control was 109% [at 9.25 µM] (inactive).

As to `COc1ccc(-c2csc(NC(=O)[C@H]3CCCCN3S(=O)(=O)c3ccc(C)cc3)n2)cc1`, the Potency is 5.17 µM (active).

`Cc1ccc2[nH]c(=O)c(C3=NN(C(=O)CCC(=O)O)C(c4ccc(Br)cc4)C3)c(-c3ccccc3)c2c1` (stereo not drawn): the Potency was 23.1 µM (active).

`CC(=O)C1=CCC2C3CC=C4CC(O)CC(O)C4(C)C3C(O)CC12C` (stereo not drawn): the Potency was 16.1 µM (active).
